# Source: PubChem BioAssay (EPA / NIEHS)
# “And” between values parts separate entries of the source, which are not always exact repeats. Identical values can stand only once. Where a structure was tested more than once in an assay, its records may differ in their call. The source made the active and inactive calls. The calls were made as follows: active = hit-call score of the fitted dose curve at least 0.9, where 1 is the maximum; inactive = score below 0.9.
# Columns and labels:
# [1] = read-out: Vascular endothelial growth factor receptor 2 (Homo sapiens) (UniProt P35968); assay: BSK_4H_VEGFRII: BioMAP Diversity Plus: 4H Assay for Vascular endothelial growth factor receptor 2 (VEGFR2) Biomarker Activity (AID 2283031); details: primary human endothelial cells (HUVEC); actives raise or lower the signal;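 as to AC50: cell-surface VEGFR2 protein level quantified by ELISA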
# Summary of the method: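 In this multiplexed HUVEC system, biomarker ELISA was performed after 24 h chemical exposure. Parallel SRB staining (TCA fixation, 560 nm) tracked cytotoxicity; DMSO served as baseline.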
# [2] = read-out: Human Leukocyte Antigen - DR isotype (HLADR), HLA-DRA (gene 3122); assay: BSK_BE3C_HLADR: BioMAP Diversity Plus: BE3C Assay for Human Leukocyte Antigen - DR isotype (HLADR) Biomarker Activity (AID 2283032); details: primary human bronchial epithelial cells; actives raise or lower the signal
# Summary of the method: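 Signal came from an ELISA for HLA-DR in human bronchial epithelial primary cells harvested 24 h after treatment; gain- and loss-of-signal fitting used DMSO controls as reference.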
# [3] = read-out: Vascular cell adhesion molecule 1 (VCAM1), VCAM1 (gene 7412); assay: BSK_4H_VCAM1: BioMAP Diversity Plus: 4H Assay for Vascular cell adhesion molecule 1 (VCAM1) Biomarker Activity (AID 2283033); details: primary human endothelial cells (HUVEC); actives raise or lower the signal;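 as to outcome: cell-surface VCAM-1 protein measured by ELISA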
# Summary of the method: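 Endpoint derived from bidirectional fitting against DMSO controls of VCAM-1 ELISA signal in umbilical vein endothelial cells sampled at 24 h following treatment.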
# [4] = read-out: Interferon-gamma inducible Protein 10 (IP10), CXCL10 (gene 3627); assay: BSK_BE3C_IP10: BioMAP Diversity Plus: BE3C Assay for Interferon-gamma inducible Protein 10 (IP10) Biomarker Activity (AID 2283034); details: primary human bronchial epithelial cells; actives raise or lower the signal
# Summary of the method: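 Using primary human bronchial epithelial cultures, the assay captures IP-10 by ELISA one day (24 h) after exposure. Parallel SRB staining of total protein flags overt cytotoxicity. Fits run bidirectionally relative to DMSO.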
# [5] = read-out: Monokine induced gamma interferon (MIG), CXCL9 (gene 4283); assay: BSK_BE3C_MIG: BioMAP Diversity Plus: BE3C Assay for Monokine induced gamma interferon (MIG) Biomarker Activity (AID 2283035); details: primary human bronchial epithelial cells; actives raise or lower the signal;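 as to outcome: MIG protein measured by ELISA in BE3C cultures after 24 h of dosing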
# Summary of the method: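 MIG level was determined by ELISA after 24 h chemical treatment of primary human bronchial epithelial cells. Values were fitted bidirectionally with DMSO as the negative control and activity baseline.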
# [6] = read-out: Transforming growth factor beta 1 (TGFb1), TGFB1 (gene 7040); assay: BSK_BE3C_TGFb1: BioMAP Diversity Plus: BE3C Assay for Transforming growth factor beta 1 (TGFb1) Biomarker Activity (AID 2283036;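 as to outcome: TGF-b1 protein level measured by ELISA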); details: primary human bronchial epithelial cells; actives raise or lower the signal
# Summary of the method: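 In this human primary bronchial epithelial system, an ELISA quantified TGF-b1 one day after dosing. Endpoint changes in either direction were fitted relative to DMSO.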
# [7] = read-out: Plasminogen activator inhibitor-1 (PAI1), SERPINE1 (gene 5054); assay: BSK_BE3C_PAI1: BioMAP Diversity Plus: BE3C Assay for Plasminogen activator inhibitor-1 (PAI1) Biomarker Activity (AID 2283037); details: primary human bronchial epithelial cells; actives raise or lower the signal
# Summary of the method: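 PAI-1 biomarker levels in treated human bronchial epithelial cells are determined by ELISA at 24 h. Both increases and decreases relative to DMSO are fitted.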
# [8] = read-out: urokinase plasminogen activator (uPA), PLAU (gene 5328); assay: BSK_BE3C_uPA: BioMAP Diversity Plus: BE3C Assay for urokinase plasminogen activator (uPA) Biomarker Activity (AID 2283038); details: primary human bronchial epithelial cells; actives raise or lower the signal;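 as to outcome: uPA protein level quantified by ELISA in cell cultures; uPA read one day after compound addition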
# Summary of the method: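 Using confluent primary human lung bronchial epithelial cultures, we dosed chemicals, waited 24 h, then ran a uPA ELISA, fitting bidirectionally against DMSO.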
# [9] = read-out: Urokinase-type plasminogen activator receptor (uPAR), PLAUR (gene 5329); assay: BSK_BE3C_uPAR: BioMAP Diversity Plus: BE3C Assay for Urokinase-type plasminogen activator receptor (uPAR) Biomarker Activity (AID 2283039); details: primary human bronchial epithelial cells; actives raise or lower the signal;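 as to outcome: uPAR protein level measured by ELISA on the cells; cells exposed to compound for one day before measurement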
# Summary of the method: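 A uPAR ELISA serves as the readout, taken 24 h after treating primary human bronchial epithelial cells. Responses in either direction are fitted against DMSO, which defines baseline activity.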
# [10] = read-out: Interleukin-6 (IL6), IL6 (gene 3569); assay: BSK_CASM3C_IL6: BioMAP Diversity Plus: CASM3C Assay for Interleukin-6 (IL6) Biomarker Activity for (AID 2283040); details: primary human coronary artery smooth muscle cells; actives raise or lower the signal
Structure (SMILES),outcome [1],outcome [2],outcome [3],outcome [4],outcome [5],outcome [6],outcome [7],outcome [8],outcome [9],outcome [10],AC50 [1],AC50 [2],AC50 [3],AC50 [4],AC50 [5],AC50 [6],AC50 [7],AC50 [8],AC50 [9],AC50 [10]
CN(C)NC(=O)CCC(=O)O,inactive,inactive,inactive,inactive,inactive,inactive,inactive,inactive,inactive,inactive,,,,,,,,,,
CCc1cnc(C2=NC(C)(C(C)C)C(=O)N2)c(C(=O)O)c1 (stereo unspecified),inactive,inactive,inactive,inactive,inactive,inactive,inactive,inactive,inactive,inactive,,,,,,,,,,
O=[N+]([O-])c1cc(C(F)(F)F)c(Cl)c([N+](=O)[O-])c1Nc1ncc(C(F)(F)F)cc1Cl,inactive,,,,,,,,,inactive,1.2 µM (active),1.52 µM (active) and 3.78 µM (active),1 µM (active) and 2.33 µM (active),1.23 µM (active) and 4.77 µM (active),4.03 µM (active) and 7.17 µM (active),2.51 µM (active) and 9.94 µM (active),7.78 µM (active) and 8.98 µM (active),2.19 µM (active) and 1.62 µM (active),7.71 µM (active) and 8.37 µM (active),3.6 µM (active)
CON=C(C(=O)OC)c1ccccc1CON=C(C)c1cccc(C(F)(F)F)c1,inactive,inactive,inactive,,inactive,inactive,,inactive,,,,,,20 µM (active),,,8.79 µM (active),,5.37 µM (active),1.92 µM (active)
CSC1=N[C@@](C)(c2ccccc2)C(=O)N1Nc1ccccc1,inactive,inactive,,inactive,inactive,inactive,inactive,inactive,inactive,inactive,,,9.4 µM (active),,,,,,,
CCCOc1nn(C(=O)NS(=O)(=O)c2ccccc2C(=O)OC)c(=O)n1C,inactive,inactive,inactive,inactive,,inactive,inactive,inactive,,inactive,,,,,,,,,1.32 µM (active),
CN(C)C(=O)Nc1cccc(C(F)(F)F)c1,inactive,inactive,inactive,inactive,inactive,inactive,inactive,inactive,inactive,inactive,,,,,,,,,,
C[N+]1(C)CCCCC1,inactive,inactive,inactive,inactive,inactive,,inactive,inactive,inactive,inactive,,,,,,193 nM (active),,,,
CNc1cnn(-c2cccc(C(F)(F)F)c2)c(=O)c1Cl,inactive,,inactive,inactive,inactive,inactive,inactive,inactive,inactive,inactive,,23.7 µM (active),,,,,,,,
CCOP(=S)(OCC)Oc1cc(C)nc(C(C)C)n1,inactive,inactive,inactive,inactive,inactive,inactive,inactive,inactive,inactive,inactive,,,,,,,,,,
Nc1c(Cl)cc([N+](=O)[O-])cc1Cl,inactive,,inactive,inactive,inactive,inactive,inactive,inactive,inactive,inactive,,12.6 µM (active),,,,,,,,
CCOP(=O)(SC(C)CC)N1CCSC1=O (stereo unspecified),inactive,inactive,inactive,inactive,inactive,inactive,inactive,inactive,inactive,inactive,,,,,,,,,,
CN1COCN(Cc2cnc(Cl)s2)C1=N[N+](=O)[O-],inactive,inactive,inactive,inactive,inactive,inactive,inactive,inactive,inactive,inactive,,,,,,,,,,
CCCSP(=O)(OCC)SCCC,inactive,inactive,inactive,inactive,inactive,inactive,inactive,inactive,inactive,inactive,,,,,,,,,,
CSc1nc(NC(C)C)nc(NC(C)C)n1,inactive,inactive,inactive,inactive,inactive,inactive,inactive,inactive,inactive,inactive,,,,,,,,,,
Cc1cc(C2CC2)nc(Nc2ccccc2)n1,inactive,,inactive,inactive,inactive,inactive,inactive,inactive,inactive,inactive,,5.17 µM (active),,,,,,,,
CCC(=O)Nc1ccc(Cl)c(Cl)c1,inactive,inactive,inactive,,inactive,,inactive,inactive,inactive,inactive,,,,27.2 µM (active),,3970 nM (active),,,,
